According to PubChem BioAssay (NCATS):
Inconclusive results are not listed. Where a call stands in place of a potency, no number is given. Activity calls are given as the source filed them. Calls follow the shape of the dose curve; as a rule, active = well fitted inhibition curve with a large enough effect; inconclusive = small, poorly fitted or top-dose-only effect; inactive = flat fitted curve, though single readings scatter.

How the values were obtained:
Assay in all cases: qHTS profiling for inhibitors of Plasmodium falciparum proliferation (AID 504749); also: nearly all actives have a fitted effect of over 60% in size
Conditions in all cases: P. falciparum in erythrocytes, SYBR Green DNA, 72 h; series mostly up to 28.7 µM
3D7 = test system: 3D7
Method in brief: (§1)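 Each compound contacts P. falciparum-infected red blood cells for 72 h at 37 C; lysis buffer (Tris, EDTA, saponin, Triton X, SYBR Green I) is added and fluorescence measured next morning; values normalized to controls.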

7G8 = test system: 7G8
Method in brief: as §1

AA1029 = test system: AA1029
Method in brief: as §1

AS120 = test system: AS120
Method in brief: as §1

ATS189 = test system: ATS189
Method in brief: as §1

ATS95 = test system: ATS95
Method in brief: as §1

C2A = test system: C2A
Method in brief: as §1

CP185 = test system: CP185
Method in brief: as §1

CP191 = test system: CP191
Method in brief: as §1

CP192 = test system: CP192
Method in brief: as §1
Potency is read from the fitted curve at half-maximal effect.

Row | Compound | Potency (3D7) | Potency (7G8) | Potency (AA1029) | Potency (AS120) | Potency (ATS189) | Potency (ATS95) | Potency (C2A) | Potency (CP185) | Potency (CP191) | Potency (CP192)
1 | O=C1c2ccccc2C(=O)C1c1ccc(Cl)cc1 | inactive | inactive | inactive | inactive | inactive | inactive | inactive | inactive | inactive | inactive
2 | CC/C(=C(/CC)c1ccc(OP(=O)(O)O)cc1)c1ccc(OP(=O)(O)O)cc1 | inactive | inactive | inactive | inactive | inactive | inactive | inactive | inactive | inactive | inactive
3 | OCCCNc1ccccc1 | inactive | inactive | inactive | inactive | inactive | inactive | inactive | inactive | inactive | inactive
4 | CN[C@@H]1[C@H](O[C@H]2[C@H](O[C@H]3[C@H](O)[C@@H](O)[C@H](N=C(N)N)[C@@H](O)[C@@H]3N=C(N)N)O[C@@H](C)[C@]2(O)C=O)O[C@@H](CO)[C@H](O)[C@H]1O | inactive | inactive | inactive | inactive | inactive | inactive | inactive | inactive | inactive | inactive
5 | CC(C)(C)c1ccc2c(S(=O)(=O)O)c(C(C)(C)C)ccc2c1 | inactive | inactive | inactive | inactive | inactive | inactive | inactive | inactive | inactive | inactive
6 | OCl | inactive | inactive | inactive | inactive | inactive | inactive | inactive | inactive | inactive | inactive
7 | CCCCC(CC)CCC(CC(C)C)OS(=O)(=O)O (configuration not stated) | inactive | inactive | inactive | inactive | inactive | inactive | inactive | inactive | inactive | inactive
8 | N[C@H](CC(=O)O)C(=O)O | inactive | inactive | inactive | inactive | inactive | inactive | inactive | inactive | inactive | inactive
9 | CC(=O)Oc1cccc(C(=O)O)c1OC(C)=O | inactive | inactive | inactive | inactive | inactive | inactive | inactive | inactive | inactive | inactive
10 | CC(=O)N=c1sc(S(N)(=O)=O)nn1C | inactive | inactive | inactive | inactive | inactive | inactive | inactive | inactive | inactive | inactive
11 | COC(=O)C(CN)c1c[nH]c2ccc(OC)cc12 (configuration not stated) | inactive | inactive | inactive | inactive | inactive | inactive | inactive | inactive | inactive | inactive
12 | CCCCCCCCCCCCCCCCCC[N+](C)(C)CCC[Si](OC)(OC)OC | inactive | inactive | inactive | inactive | inactive | inactive | inactive | inactive | inactive | inactive
13 | CCCC(=O)O | inactive | inactive | inactive | inactive | inactive | inactive | inactive | inactive | inactive | inactive
14 | C[C@H]1O[C@@H](O[C@H]2[C@@H](O)C[C@H](O[C@H]3[C@@H](O)C[C@H](O[C@H]4CC[C@@]5(C)[C@H](CC[C@@H]6[C@@H]5C[C@@H](O)[C@]5(C)[C@@H](C7=CC(=O)OC7)CC[C@]65O)C4)O[C@@H]3C)O[C@@H]2C)C[C@H](O)[C@@H]1O | inactive | 11.2 µM (active) | inactive | inactive | inactive | inactive | inactive | inactive | inactive | inactive
15 | Nc1nccs1 | inactive | inactive | inactive | inactive | inactive | inactive | inactive | inactive | inactive | inactive
16 | C[C@H](CCC(=O)O)[C@H]1CC[C@H]2[C@@H]3CC[C@@H]4C[C@H](O)CC[C@]4(C)[C@H]3C[C@H](O)[C@]12C | inactive | inactive | inactive | inactive | inactive | inactive | inactive | inactive | inactive | inactive
17 | CCCCC[C@H](O)/C=C/[C@H]1[C@H](O)CC(=O)[C@@H]1C/C=C\CCCC(=O)O | inactive | inactive | inactive | inactive | inactive | inactive | inactive | inactive | inactive | inactive
18 | [O]=[Bi][O]C(=O)[O][Bi]=[O] | inactive | 10 µM (active) | inactive | inactive | inactive | inactive | inactive | inactive | inactive | inactive
19 | O=C(O)[C@H]1CN(C/C=C/P(=O)(O)O)CCN1 | inactive | inactive | inactive | inactive | inactive | inactive | inactive | inactive | inactive | inactive
20 | O=S(=O)(O)CC(S)CS (configuration not stated) | inactive | inactive | inactive | inactive | inactive | inactive | inactive | inactive | inactive | inactive
21 | COC1=C(OC)C(=O)C(C/C=C(\C)CC/C=C(\C)CC/C=C(\C)CC/C=C(\C)CC/C=C(\C)CC/C=C(\C)CC/C=C(\C)CC/C=C(\C)CC/C=C(\C)CCC=C(C)C)=C(C)C1=O | inactive | inactive | inactive | inactive | inactive | inactive | inactive | inactive | inactive | inactive
22 | CCOc1ccc(S(=O)(=O)O)c2cccnc12 | inactive | inactive | inactive | inactive | inactive | inactive | inactive | inactive | inactive | inactive

Row | Compound | Potency (3D7) | Potency (7G8) | Potency (AA1029) | Potency (AS120) | Potency (ATS189) | Potency (ATS95) | Potency (C2A) | Potency (CP185) | Potency (CP191) | Potency (CP192)
23 | O=P(O)(O)OC[C@H]1O[C@](O)(COP(=O)(O)O)[C@@H](O)[C@@H]1O | inactive | inactive | inactive | inactive | inactive | inactive | inactive | inactive | inactive | inactive
24 | CC(=O)N[C@@H]1C(O[C@H]2O[C@H](C(=O)O)C(O)[C@H](O)[C@H]2O)[C@H](O)[C@@H](CO)O[C@H]1O[C@@H]1C(C(=O)O)O[C@@H](O[C@H]2[C@H](O)[C@@H](CO)OC(O)[C@@H]2NC(C)=O)[C@H](O)[C@H]1O (some centres not stated) | inactive | inactive | inactive | inactive | inactive | inactive | inactive | inactive | inactive | inactive
25 | NCC[C@H](O)C(=O)N[C@@H]1C[C@H](N)[C@@H](O[C@H]2O[C@H](CN)CC[C@H]2N)[C@H](O)[C@H]1O[C@H]1O[C@H](CO)[C@@H](O)[C@H](N)[C@H]1O | inactive | inactive | inactive | inactive | inactive | inactive | inactive | inactive | inactive | inactive
26 | OCC(O)CO | inactive | inactive | inactive | inactive | inactive | inactive | inactive | inactive | inactive | inactive
27 | CC(=O)Nc1ccc(OC(C)=O)cc1 | inactive | inactive | inactive | inactive | inactive | inactive | inactive | inactive | inactive | inactive
28 | CC(CCc1ccc(O)cc1)NCC(O)c1ccc(O)cc1 (configuration not stated) | inactive | inactive | inactive | inactive | inactive | inactive | inactive | inactive | inactive | inactive
29 | Cc1cc(=O)c(C(=O)N[C@@H](C(=O)N[C@@H]2C(=O)N3C(C(=O)O)=C(CSc4nnnn4C)CS[C@H]23)c2ccc(O)cc2)c[nH]1 | inactive | inactive | inactive | inactive | inactive | inactive | inactive | inactive | inactive | inactive
30 | O=C1c2ccccc2C(=O)c2c1ccc(O)c2O | inactive | inactive | inactive | inactive | inactive | inactive | inactive | inactive | inactive | inactive
31 | CCOC(=O)c1cc(-c2ccccc2)nc2ccc(C)cc12 | inactive | inactive | inactive | inactive | inactive | inactive | inactive | inactive | inactive | inactive
32 | C(=C\c1ccncc1)/c1ccccc1 | inactive | 12.6 µM (active) | inactive | inactive | inactive | inactive | inactive | inactive | inactive | inactive
33 | Cc1ccc(S(=O)(=O)O)cc1C | inactive | inactive | inactive | inactive | inactive | – | inactive | inactive | inactive | inactive
34 | Cc1nc(NS(=O)(=O)c2ccc(N)cc2)nc(C)c1Br | inactive | inactive | inactive | inactive | inactive | inactive | inactive | inactive | inactive | inactive
35 | N=C(N)n1cccn1 | inactive | inactive | inactive | inactive | inactive | inactive | inactive | inactive | inactive | inactive
36 | Nc1ccc(N=Nc2ccccc2)c(N)n1 | inactive | inactive | inactive | inactive | inactive | inactive | – | inactive | – | inactive
37 | CC1(O)CCC(C(C)(C)O)CC1 (configuration not stated) | inactive | inactive | inactive | inactive | inactive | inactive | inactive | inactive | inactive | inactive
38 | CN1CCC(OC(=O)C(Oc2ccc(Cl)cc2)Oc2ccc(Cl)cc2)CC1 | inactive | inactive | inactive | inactive | inactive | inactive | inactive | inactive | inactive | inactive
39 | O=[n+]1ccn([O-])c2ccccc21 | inactive | inactive | inactive | inactive | inactive | inactive | inactive | inactive | inactive | inactive
40 | CNC(=O)C[C@@H](N)C(=O)N[C@@H](C(=O)N[C@@H]1C(=O)N2[C@@H]1SC(C)(C)[C@@H]2C(=O)O)c1ccc(O)cc1 | inactive | inactive | inactive | inactive | inactive | inactive | inactive | inactive | inactive | inactive
41 | COc1ccc(C(=O)c2ccc(C)cc2)c(O)c1 | inactive | inactive | inactive | inactive | inactive | inactive | inactive | inactive | inactive | inactive
42 | Cc1ncc(C[n+]2csc(CCO)c2C)c(N)n1 | inactive | inactive | inactive | inactive | inactive | inactive | inactive | inactive | inactive | inactive
43 | Cc1c(Cl)cccc1Nc1ncccc1C(=O)O | inactive | inactive | inactive | inactive | inactive | inactive | inactive | inactive | inactive | inactive
